Pf growth 96h: Primary qHTS for delayed death inhibitors of the malarial parasite plastid, 96 hour incubation; P. falciparum luciferase reporter growth, 96 h; Potency, µM (titrated, usually from 28.7 µM), for the others: at the top dose activity change, negative = inhibition, hits mostly inhibitors; 6.9% of 320,000 active; AID 504834, 2011
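Parasite growth measured via integrated firefly luciferase reporter in P. falciparum. Infected erythrocytes at 2% hematocrit, 0.05% parasitemia final were treated 96 hours at 37 C under 5% CO2, and luminescence was read.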
VACV mCherry inh: qHTS for Stage-Specific Inhibitors of Vaccinia Orthopoxvirus: mCherry Reporter Primary qHTS. Vaccinia virus mCherry reporter infection, fluorescence. Potency, µM (titrated, usually from 36.5 µM), without a hit: at the highest dose activity change, negative = inhibition, actives largely listed as inhibitors. 0.63% of 310,000 active; calls by dose curve; tested in A549 cells; note: nearly all actives have a fitted effect of over 35% in size
Pf growth 48h: Primary qHTS for delayed death inhibitors of the malarial parasite plastid, 48 hour incubation. P. falciparum luciferase growth in erythrocytes, 48 h. Potency, µM (titrated, usually from 28.7 µM), for the others: at the top dose activity change, negative = inhibition, most hits filed as inhibitors. 5.9% of 310,000 active. AID 504832, 2011
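Growth was read as firefly luciferase luminescence after a 48 h, 37 C, 5% CO2 exposure of compounds to reporter-bearing P. falciparum cultures (0.1% parasitemia, 2% hematocrit final) in Albumax-supplemented RPMI 1640.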
AMA1-RON2 inh: qHTS for Inhibitors of AMA1-RON; Towards Development of Antimalarial Drug Lead: Primary Screen. Potency, µM (series often up to 58.2 µM), for inactives: at the top dose activity change, negative = inhibition, hits mostly inhibitors. Plasmodium falciparum AMA1 (3D7) - RON2 peptide interaction. AlphaScreen AMA1-biotinylated RON2 peptide binding. 0.2% of 360,000 active;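 note: 0% = vehicle wells and -100% = peptide control; nearly all actives have a fitted effect of over 45% in size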
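AMA1 (3D7) with his tag at 25 nM final met compounds first, then biotinylated RON2 peptide at 25 nM; detection used donor plus acceptor beads, 10 µg/mL apiece, read by AlphaScreen after 30 min at room temperature.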
Vaccinia Venus: qHTS for Stage-Specific Inhibitors of Vaccinia Orthopoxvirus: Venus Reporter Primary qHTS. Vaccinia virus Venus reporter expression, fluorescence. Potency, µM (highest dose often 36.5 µM), without a hit: at the highest dose activity change, negative = inhibition, actives largely listed as inhibitors. 0.46% of 330,000 active; calls by dose curve; tested in A549 cells; note: nearly all actives have a fitted effect of over 30% in size
Numbers without * were called inactive; i = inactive; u = inconclusive; x = no result given; ! = a repeat was not active; [ ] = dose if it differs, or a comment. Sampled rows, rich in hits. Any-hit rate of the full collection: about 8.7%. Unless noted, calls come from the whole dose curve; as a rule, active = well fitted curve in the direction sought with a large enough effect; inconclusive = small, poorly fitted or top-dose-only effect, or another doubt; inactive = no such curve, though single readings can be large; an effect the other way counts as inactive or inconclusive. Unless noted, % is set by controls: 0 for no effect and ±100 for the full control effect; potency is the fitted concentration of half-maximal effect.

SMILES	Pf growth 96h	VACV mCherry inh	Pf growth 48h	AMA1-RON2 inh	Vaccinia Venus
CN(C(=O)c1ccc2c(c1)C(=O)N(CCC1=CCCCC1)C2=O)C1CCCCC1	10µM*	i	x	-2%	-14%
CCc1nnc(NC(=O)c2cc(=O)c3cc(C)ccc3o2)s1	x	-10%	x	x	0%
CN(C[C@H](Cc1ccccc1)N(C[C@H](Cc1ccccc1)N(CC1(c2ccccc2)CC1)N=O)N=O)N=O	10µM*	i	u	-7%	-4%
CN(C(=O)c1cccs1)C1(C)CCS(=O)(=O)C1 (stereo not drawn)	10µM*	x	22%	11%	x
CCCCC1(Cc2ccc(OC)c([N+](=O)[O-])c2)C(=O)N(c2ccccc2)N(c2ccccc2)C1=O	u	-17%	1.5µM*	-16%	-15%
COc1cc(OC)cc(N(C(=O)CNC(=O)c2cccs2)C(C(=O)NCC2CCCO2)c2ccccc2)c1 (stereo not drawn)	u	-22%	5.9µM*	12%	-9%
Cc1nc(NC(=O)c2ccccc2)sc1-c1csc(Nc2cccc(Cl)c2)n1	2.6µM*	x	9.3µM*	x	x
Cc1ccc(S(=O)(=O)n2nc(-c3ccco3)nc2NCc2ccccc2Cl)cc1	x	-13%	x	x	-14%
COc1ccccc1NC(=O)c1cc(S(=O)(=O)N(C)C2CCCCC2)ccc1F	x	-11%	x	x	-13%
COc1ccc(C(=O)SC2=NCCS2)cc1OC	4%	x	9%	-18%	x
N=c1n(CCN2CCOCC2)c2ccccc2n1CC(O)COc1ccccc1 (stereo not drawn)	19%	-19%	-14%	15%	11%
COc1ccc(-n2nc(C(=O)NCCc3ccc(Cl)cc3)c3c4ccccc4n(C)c3c2=O)cc1	x	-11%	x	x	-9%
COc1ccc(/C=N/OCC(=O)NC(c2ccccc2)c2ccccc2)c(OC)c1	u	-12%	u	6%	-28%
Cc1cc(NC(=O)CSc2nc3ccccc3cc2C#N)no1	12%	13%	21%	24%	-4%
CCc1nn(CC(=O)NCCCc2ccccc2)c(=O)c2cc3ccccc3n12	x	2%	x	x	-6%
Cn1c(=O)c2c(-c3ccccc3)n(-c3cccc(C#N)c3)cc2n(C)c1=O	x	-10%	x	x	-15%
Cc1nc2ccccn2c(=O)c1NC(=O)c1ccc(F)c(F)c1	x	-9%	x	x	-4%
CCOC(=O)N1CCN(C(=O)c2cn(CC(C)C)c(=O)c3c2c2ccccc2n3C)CC1	34%	i	10µM*	2%	-12%
O=C(NCCCCc1ccccc1)C1CC(c2cccc(F)c2)=NO1 (stereo not drawn)	76%	-13%	33%	-1%	7%
CCCCCCCNC(=O)C1(CC2CC(c3ccc(Cl)cc3)=NO2)CCN(C(=O)Cc2ccc(F)cc2)CC1 (stereo not drawn)	12µM*	-5%	1%	-2%	u
COc1ccc2nc(SCC(=O)NCC3CCCO3)c(C#N)cc2c1 (stereo not drawn)	2.1µM*	8%	0%	-1%	-10%
O=C1OC(CN2CCOCC2)CN1N=Cc1ccc([N+](=O)[O-])o1 (stereo not drawn)	u	-16%	13µM*	8%	-15%
CN1CCN(c2ccc(Cl)cc2NC(=O)CN2C(=O)NC(C)(c3ccccc3)C2=O)CC1 (stereo not drawn)	u	-19%	2.9µM*	43%	-23%
COc1ccc(C)cc1NC(=O)CN1CCN(S(=O)(=O)c2ccc(C(C)C)cc2)CC1	30%	x	13µM*	1%	u
O=C1OCCN1/N=C/c1ccc([N+](=O)[O-])o1	3.8µM*	-2%	13µM*!	12%	-15%
SMILES	Pf growth 96h	VACV mCherry inh	Pf growth 48h	AMA1-RON2 inh	Vaccinia Venus
COc1ccc(C(C(=O)NCC2CCCO2)N(C(=O)CNC(=O)c2cccs2)c2ccc(C(C)=O)cc2)cc1OC (stereo not drawn)	u	i	12µM*	-10%	1%
CCOC(=O)c1ccc(NS(=O)(=O)c2ccc3c(c2)CCN3C(=O)CC)cc1	x	-2%	x	x	-5%
COc1cc2c(cc1OC)C1O[C@](CCCCN3C(=O)c4ccccc4C3=O)(C2)Oc2c1c(=O)oc1ccc(F)cc21	-14%[5.75 µM]	x	u	x	x
CC1=C(n2nnc([N+](=O)[O-])n2)C(c2cccnc2)C(C#N)=C(N)O1 (stereo not drawn)	u	u	13µM*	0%	-28%
COc1ccc(OC)c(NC(=O)c2cc3c(=O)oc4ccccc4c3s2)c1	x	-3%	x	x	7%
O=C(N/N=C/c1ccccc1)c1[nH]c2ccc(Br)cc2c1-c1ccccc1	38%	u	14%	6%	-28%
Cc1nn(C(=O)c2ccccc2)c(C)c1S(=O)(=O)N1CCCCCC1	x	-14%	x	x	-19%
CCOC(=O)c1c(OCC)[nH]c2c1cc(O)c1ccccc12	-25%	-28%	x	15µM*	-27%
CCC1CCCCN1CCNS(=O)(=O)c1ccc2c(c1)oc(=O)n2C (stereo not drawn)	-20%	i	10%	27%	0%
CCOc1ccc(NC(=O)c2ccc3c(SCC(=O)O)c4c(nc3c2)CCC4)cc1	x	0%	x	x	5%
CN(C)c1ccc(C2CNC(c3ccc(Cl)c([N+](=O)[O-])c3)c3[nH]c4ccccc4c32)cc1 (stereo not drawn)	u	x	u	20µM*	x
COc1cccc(C(=O)Nc2cc(-c3cn4cccnc4n3)ccc2C)c1OC	x	-12%	x	x	-5%
Cc1noc(C)c1COc1ccc(C(=O)Nc2ncccc2O)cc1	u	-27%	7.4µM*	18%	-12%
CCCCN(C(=O)c1ccco1)c1nnc(-c2cc(OC)c(OC)c(OC)c2)s1	x	x	1.9µM*	-16%	x
O=C(NCCCN1CCN(c2ccccc2F)CC1)c1ccc2nc(N3CCCCC3)sc2c1	x	-8%	x	x	-23%
CCOc1ccc2c(c1)OC(c1ccc(OC)cc1)(C(F)(F)F)NC2=O (stereo not drawn)	u	u	u	-6%	u
COc1cc2c(c(OC)c1OC)C(c1ccc(O)cc1)CC(=O)O2 (stereo not drawn)	x	-20%	x	-10%	-7%
O=C(O)c1ccc2c(c1)C(=O)N(CCC1=CCCCC1)C2=O	384%	x	-4%	2%	4%
COc1ccc(OC)c(CN2CCN(C(=O)CCNC(=O)c3ccc(Br)cc3)CC2)c1	0%	-11%	-6%	-28%	-4%
COc1ccc(C(C)=O)cc1COC(=O)c1ccc(C)c(S(=O)(=O)N2CCOCC2)c1	9.3µM*	-5%	9.3µM*	-21%	-15%
Cc1ccccc1Cc1nc2cccnc2n1C1CCN(C(=O)CC2NC(=O)c3ccccc32)CC1 (stereo not drawn)	x	-6%	x	x	6%
Cc1cccc(NC(=O)CN2C(=O)c3cccnc3Oc3ccc(Cl)cc32)c1C	x	-17%	x	x	-8%
CCn1c2ccccc2c2cc(CN3CCN(Cc4ccccc4Cl)CC3)ccc21	x	-13%	x	x	-21%
C=CCN1CC(c2nc3ccccc3n2CCOc2ccccc2)CC1=O (stereo not drawn)	35%	i	12µM*	-22%	-1%
